In PubChem BioAssay:
Inconclusive results are not listed. Active and inactive are the calls of the source.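 How the source made its calls, unless noted: active means RAM network inhibition above 8.4% in each of two replicates, 3 SD over the compound average; inconclusive means above 8.4% inhibition in only one replicate; inactive means 8.4% inhibition or less in each replicate.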

Assays:
[1] = Her2 expression decrease, cell viability multiplex – SKBR3 breast tumor cells, AlphaScreen, ATP viability, primary screen (AID 461;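 active means Her2 level under about 52% in both replicate screens, with viability over 70% of control, limit read from the data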;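 on Her2 level: lower value means less Her2 protein in the cells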;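 on viability: percent of carrier control wells set as 100% viability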); conditions: SKBR3 Her2 protein level, 18-24 h, measured here: SKBR3 viability, ATP luminescence, at 10 µM
[2] = molecular target: Receptor tyrosine-protein kinase erbB-2 (Homo sapiens) (UniProt P04626); assay: as above; conditions: 18-24 h, at 10 µM, stronger effect = lower value
Receptor tyrosine-protein kinase erbB-2 (Homo sapiens), sequence (P04626 whole entry, looked up): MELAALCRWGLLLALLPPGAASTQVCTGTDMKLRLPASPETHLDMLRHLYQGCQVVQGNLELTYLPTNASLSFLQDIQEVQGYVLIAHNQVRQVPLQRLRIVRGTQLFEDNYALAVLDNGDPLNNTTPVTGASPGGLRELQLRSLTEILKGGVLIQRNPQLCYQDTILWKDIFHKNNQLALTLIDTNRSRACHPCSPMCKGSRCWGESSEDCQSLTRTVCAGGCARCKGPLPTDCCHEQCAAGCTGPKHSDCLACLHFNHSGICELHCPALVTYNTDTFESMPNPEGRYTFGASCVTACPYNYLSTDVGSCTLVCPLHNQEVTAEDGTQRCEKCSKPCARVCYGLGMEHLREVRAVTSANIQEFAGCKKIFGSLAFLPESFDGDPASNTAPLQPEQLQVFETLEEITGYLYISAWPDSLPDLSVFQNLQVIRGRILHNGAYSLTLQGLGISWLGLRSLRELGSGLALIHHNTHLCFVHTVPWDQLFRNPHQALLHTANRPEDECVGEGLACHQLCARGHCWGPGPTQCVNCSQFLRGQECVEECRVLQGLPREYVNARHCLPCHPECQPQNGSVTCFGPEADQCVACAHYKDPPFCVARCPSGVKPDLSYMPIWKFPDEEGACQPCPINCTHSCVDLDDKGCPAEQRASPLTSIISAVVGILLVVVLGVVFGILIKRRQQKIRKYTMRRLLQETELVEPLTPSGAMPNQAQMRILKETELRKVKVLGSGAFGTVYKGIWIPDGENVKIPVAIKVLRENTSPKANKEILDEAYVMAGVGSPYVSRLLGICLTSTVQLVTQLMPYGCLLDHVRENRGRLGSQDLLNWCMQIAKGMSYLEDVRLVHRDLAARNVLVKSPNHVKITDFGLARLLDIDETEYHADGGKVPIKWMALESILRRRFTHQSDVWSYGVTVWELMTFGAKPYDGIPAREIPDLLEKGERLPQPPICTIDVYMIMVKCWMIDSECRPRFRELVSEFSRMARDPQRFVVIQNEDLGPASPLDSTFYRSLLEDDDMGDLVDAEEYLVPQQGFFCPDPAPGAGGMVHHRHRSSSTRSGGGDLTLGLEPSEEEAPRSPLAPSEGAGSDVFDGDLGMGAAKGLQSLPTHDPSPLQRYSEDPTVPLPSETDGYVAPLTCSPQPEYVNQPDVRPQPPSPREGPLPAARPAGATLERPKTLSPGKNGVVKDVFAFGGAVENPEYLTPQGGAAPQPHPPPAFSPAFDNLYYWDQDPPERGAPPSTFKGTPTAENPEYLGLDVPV

[3] = reduced viability of SK-BR-3 breast cancer cells – cell-based, 24 h, human, pilot screen (AID 572;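 active means viability at or below 10% of carrier control in both of two separate runs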;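 further: compound exposure lasted between 18 and 24 h rather than exactly 24 h; 100% = carrier-treated control wells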); conditions: SK-BR-3 viability, CellTiter-Glo luminescence, at 10 µM, stronger effect = lower value
[4] = HUVEC growth inhibition – cell-based, human, primary screen (AID 575;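 active means viability at or below 30% in both replicate assays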;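 further: 100% = median of untreated cell wells with 0.1% DMSO on each plate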); conditions: HUVEC proliferation, CellTiter-Glo luminescence, 72 h; at 10 µM; stronger effect = lower value
[5] = H69AR cell proliferation blockers – human, duplicate replicates, primary screen (AID 580;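 active means viability at or under a set limit in both replicates, limit being median viability minus 3 SD, cut at about 48% in these data, passing the limit was not always enough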;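 further: 100% = mean luminescence of untreated wells and 0% = no signal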); conditions: H69AR lung tumor cells viability, ATP luminescence, 72 h; at 10 µM; stronger effect = lower value
[6] = MRP1 drug-resistance reversers in H69AR cells – cell-based, doxorubicin co-treatment, pilot screen (AID 601;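 active means viability loss from added drug above about 55%, and viability with drug at most 40%, in both replicates, limit read from the data, passing the limit was not always enough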); conditions: CellTiter-Glo, 72 h, at 10 µM; for differential viability (reversal): stronger effect = higher value
[7] = yeast transport mutant growth inhibition pilot in 384-well plates, post-Golgi transport modulator project (AID 636; in the data active means inhibition above about 31%); conditions: absorbance 615 nm, about 18 h, stronger effect = higher value
[8] = growth suppression of yeast trafficking mutant, preliminary HTS, modulators of trafficking downstream of Golgi apparatus project, 1536-format plate, OD 615 nm (AID 637; in the data active means inhibition above about 30%); conditions: yeast transport mutant growth, absorbance 615 nm, 18 h; stronger effect = higher value
[9] = S. cerevisiae growth inhibition in permissive medium (OD615), pilot counter-assay for S. cerevisiae lifespan shortening project, permissive growth control (AID 705;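 active means growth inhibition above 25% in both replicates, a cutoff set 3 SD above the mean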); conditions: OD615, 24 h, at 10 µM, stronger effect = higher value
[10] = S. cerevisiae growth inhibition in restrictive medium, OD615, pilot screen, restrictive growth control, yeast lifespan reduction project (AID 706;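 active means growth inhibition above a set limit, 3 SD over mean compound inhibition, in both replicates, cut at about 43% in these data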;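 further: modified DeaD lifespan yeast strain shifted to restrictive glucose medium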); conditions: OD615, 48 h, at 10 µM, stronger effect = higher value
[11] = doxorubicin toxicity protection in MRP-1 cells – H69AR cells, CellTiter-Glo, duplicate, MRP-1 activator project, pilot screen (AID 807;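 active means viability increase at or above a cutoff of the median across tested compounds plus 3 SD, cut at about 8.5% in these data, passing the limit was not always enough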;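 further: compound pretreatment 18-22 h then 72 h combined with doxorubicin; 0% = doxorubicin alone and 100% = vehicle without doxorubicin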); conditions: H69AR viability with doxorubicin, CellTiter-Glo luminescence; at 10 µM; stronger effect = higher value
[12] = viability of HCT116 without oncogenic beta-catenin – human colon tumor cells, pilot screen (AID 823;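 active means cell viability at or below a set limit in both duplicate runs, the limit being the all-compound median minus 4 SD, cut at about 23% in these data, passing the limit was not always enough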;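 further: 0% = wells killed by 20 µM Hyamine and 100% = untreated DMSO cell wells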); conditions: HCT116 beta-catenin knockout viability, CellTiter-Glo, 60 h; at 10 µM; stronger effect = lower value
[13] = viability of PTEN-null HCT116 cells – cell-based, HCT116 clonal line, CellTiter-Glo, pilot screen (AID 824;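 active means viability at or below 27.92% in each of two runs, the all-compound median minus 4 SD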;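 further: 0% = 20 µM Hyamine control and 100% = vehicle cell control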); conditions: HCT116 PTEN-deleted viability, 60 h, at 10 µM, stronger effect = lower value
[14] = RAM pathway blockade in budding yeast – dse1pr::URA3 reporter, 5-FOA selection, pilot screen (AID 869;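 active means inhibition over a set limit, the all-compound mean plus 3 SD, in both replicate runs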;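 further: 0% = DMSO wells with no growth and 100% = 10 µM 1-NA-PP1 with full growth; RAM network block rescues cells from 5-FOA so hits raise OD615 growth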); conditions: S. cerevisiae dse1pr::URA3 5-FOA growth, OD615, 2 d; at 10 µM; stronger effect = higher value; strain carries analog-sensitive mutant Cbk1 kinase
[15] = RAM signaling pathway blockade in yeast – S. cerevisiae, Pdr1DBD-CYC8 efflux-inhibited sensitized strain, primary screen (AID 1298);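 further: 0% = DMSO untreated cells without growth and 100% = 10 µM 1-NA-PP1 full growth; higher means more yeast growth rescued from 5-FOA killing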; conditions: S. cerevisiae cbk1-as DSE1-URA3 strain, 5-FOA growth OD615, 2 d; at 50 µM; stronger effect = higher value
[16] = H69AR cells + 2 uM doxorubicin, measured here: viability with 2 uM doxorubicin, stronger effect = lower value
[17] = H69AR cells, compound alone cytotoxicity

| Structure (SMILES) | viability [1] | Her2 level [2] | viability [3] | viability [4] | viability [5] | differential viability (reversal) ([6]; H69AR cells + 2 uM doxorubicin) | viability [6, 16] | viability [6, 17] | inhibition [7] | inhibition [8] | growth inhibition [9] | growth inhibition [10] | viability increase [11] | viability [12] | viability [13] | inhibition [14] | RAM network inhibition [15] |
| --- | --- | --- | --- | --- | --- | --- | --- | --- | --- | --- | --- | --- | --- | --- | --- | --- | --- |
| COc1cccc(-c2nc3n(n2)C(c2ccccc2Cl)C(C(N)=O)=C(C)N3)c1 (stereo not given) | 91% | 94% (inactive) | 91% (inactive) | 74.3% (inactive) | 90.4% (inactive) | 14.6% (inactive) | 75.8% | 90.4% | -0.8% (inactive) | -5.17% (inactive) | -7.99% (inactive) | -0.24% (inactive) | -3.31% (inactive) | 82.8% (inactive) | 82.2% (inactive) | 0.735% (inactive) | 3.45% (inactive) |
| C=CCOC(=O)COc1ccc2c(C)c(C)c(=O)oc2c1C | 106% | 92.5% (inactive) | 106% (inactive) | 97.9% (inactive) | 125% (inactive) | 19.5% (inactive) | 106% | 125% | -0.81% (inactive) | -3.49% (inactive) | -18.3% (inactive) | -15.6% (inactive) | 2.23% (inactive) | 101% (inactive) | 95.9% (inactive) | 1% (inactive) | 2.98% (inactive) |
| CCc1ccc(N(CC(=O)NC2CCCC2)S(=O)(=O)c2c(C)noc2C)cc1 | 102% | 110% (inactive) | 102% (inactive) | 101% (inactive) | 84% (inactive) | 3.79% (inactive) | 80.2% | 84% | -4.4% (inactive) | -0.83% (inactive) | -3.32% (inactive) | 3.27% (inactive) | -1.49% (inactive) | 92.3% (inactive) | 93.8% (inactive) | – | 2.82% (inactive) |
| CC(=O)OCCNc1cc(N2CCN(C)CC2)c2noc3c2c1C(=O)c1ccccc1-3 | 83% | 102% (inactive) | 83% (inactive) | 68.9% (inactive) | 66.9% (inactive) | -8.49% (inactive) | 75.4% | 66.9% | -1.54% (inactive) | 3.33% (inactive) | -7.97% (inactive) | -9.2% (inactive) | -6.89% (inactive) | 76.8% (inactive) | 73% (inactive) | 8.66% (active) | 12.4% (inactive) |
| CC(CCc1ccccc1)NC(=O)C1CCCN(c2nnc(-n3cccc3)s2)C1 (stereo not given) | 89.5% | 86.5% (inactive) | 89.5% (inactive) | 97.1% (inactive) | 82.6% (inactive) | 0.56% (inactive) | 82% | 82.6% | -0.38% (inactive) | -3.17% (inactive) | -16.5% (inactive) | 0.105% (inactive) | -1.84% (inactive) | 93.5% (inactive) | 96% (inactive) | – | 2.83% (inactive) |
| COc1ccc(N2Cc3ccccc3C2)cc1Cl | 118% | 114% (inactive) | 118% (inactive) | 81.9% (inactive) | 89.9% (inactive) | -4.19% (inactive) | 94% | 89.9% | -4.27% (inactive) | -9.17% (inactive) | -2.97% (inactive) | -10.6% (inactive) | 0.04% (inactive) | 94% (inactive) | 87.7% (inactive) | – | 7.11% (inactive) |
| O=C(NC1CCCc2ccccc21)c1ccc(CNc2c(N3CCOCC3)c(=O)c2=O)cc1 (stereo not given) | 86.5% | 100% (inactive) | 86.5% (inactive) | 95.5% (inactive) | 91.7% (inactive) | 14.2% (inactive) | 77.5% | 91.7% | 1.79% (inactive) | 2.67% (inactive) | -3.71% (inactive) | -2.73% (inactive) | -3.89% (inactive) | 89.1% (inactive) | 59.3% (inactive) | – | 6.53% (inactive) |
| O=C1CCCC2=C1C(c1cccc(Br)c1)n1nc(-c3ccco3)nc1N2 (stereo not given) | 95.5% | 73% (inactive) | 95.5% (inactive) | 80.6% (inactive) | 103% (inactive) | 2.4% (inactive) | 100% | 103% | -1.73% (inactive) | -2.95% (inactive) | -11.7% (inactive) | -0.21% (inactive) | -2.06% (inactive) | 81.5% (inactive) | 76.5% (inactive) | – | 0.99% (inactive) |
| O=C(COc1ccc(=O)n(-c2ccccc2)n1)Nc1ccccc1 | 96% | 95.5% (inactive) | 96% (inactive) | 102% (inactive) | 98.8% (inactive) | 6.32% (inactive) | 92.4% | 98.8% | -4.4% (inactive) | 0.82% (inactive) | -1.58% (inactive) | 9.99% (inactive) | -1.83% (inactive) | 109% (inactive) | 98.6% (inactive) | 2.81% (inactive) | 1.04% (inactive) |
| Cc1cc(C)cc(N2C(=O)CC(N3CCOCC3)C2=O)c1 (stereo not given) | 104% | 84% (inactive) | 104% (inactive) | 100% (inactive) | 191% (inactive) | 98.5% (inactive) | 92.2% | 191% | -1.89% (inactive) | 0.82% (inactive) | -9.16% (inactive) | -2.19% (inactive) | -0.95% (inactive) | 102% (inactive) | 92.5% (inactive) | 0.41% (inactive) | 0.87% (inactive) |
